These sequences were tested against COMMD1 (assay: pooled miR-30 sensor sort-seq; sequence = guide strand). Conditions: shRNA.
In the case of TTCTTCTACCTCTGACAGCGTC, the sensor-assay potency score (higher = more potent) is reported as -0.845.
TGATACTTTCTTCTACCTCTGA showed a sensor-assay potency score (higher = more potent) of -0.273.
Work on TTGACTGAGACTTGCCATCAAC yielded a sensor-assay potency score (higher = more potent) of -1.5.
Sequence TTTCAACAACTCCAACTCCTTC has a sensor-assay potency score (higher = more potent) of -0.622.
Sequence TTTGTCTTGTGGCTCTTCCAGA has a sensor-assay potency score (higher = more potent) of -0.37.
Work on TTTTGTCTTGTGGCTCTTCCAG yielded a sensor-assay potency score (higher = more potent) of -0.915.
TATAATGGCAACAGGTGTGTGT gave a sensor-assay potency score (higher = more potent) of 0.267.
TTGCCATCAACTCTCCAGCTCA showed a sensor-assay potency score (higher = more potent) of -1.2.
In the case of TTTGGAAATGACAGCAGCTTGG, the sensor-assay potency score (higher = more potent) is reported as -0.686.
For TTCTACCTCTGACAGCGTCTTC, the sensor-assay potency score (higher = more potent) was -0.88.
In the case of TTGAGCTGAGTGCCTTGACTGA, the sensor-assay potency score (higher = more potent) is reported as -0.799.
With TTTGACCTCATCAAATTCCAAA the sensor-assay potency score (higher = more potent) was -0.935.

These sequences were tested against COMMD8 in the same assay as above. Conditions: shRNA.
In the case of TATTTCTCTTGACAGAGCCTGT, the sensor-assay potency score (higher = more potent) is reported as -1.04.
Sequence TATTGCTGCTTTCTCAGCCTGG has a sensor-assay potency score (higher = more potent) of -0.453.
Work on TATTTTGTGAAGAAGCTGCGGG yielded a sensor-assay potency score (higher = more potent) of 0.366.
In the case of TTCTTTTACATCTAGATGCAGG, the sensor-assay potency score (higher = more potent) is reported as -0.776.
TTGATTTCATCTTTCCTACTTT was tested, and the sensor-assay potency score (higher = more potent) was -0.353.
Sequence TTTACATCTAGATGCAGGCTTA has a sensor-assay potency score (higher = more potent) of -0.242.
Also: reference of the scale not given here.
